Hits are enriched below; roughly 5.2% of the tested compounds scored in any of these assays.
TrxR1 inh = rat TrxR1 inhibition; O89049; recombinant rTrxR1, NADPH fluorescence consumption, selenite substrate; Potency, µM (doses to about 114 µM), for the others: at the top dose activity change, negative = inhibition, actives largely listed as inhibitors; 390,000 tested, 1% active; AID 588453; also: nearly all actives have a fitted effect of over 65% in size
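Rat TrxR1 (90 nM in the dispensed reagent) was pre-reduced with 400 uM NADPH for 5 min at room temperature, then incubated with compound for 15 min. After 400 uM selenite was added, NADPH fluorescence (Ex 340/Em 450 nm) was followed for 8 min.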
VDR inh = blocks the human vitamin D receptor; P11473; VDR-SRC2-3 peptide fluorescence polarization, 2 h; Potency, µM, inactives show max response, negative = inhibition, most hits filed as inhibitors; 400,000 tested, 0.93% active
Target sequence (P11473 whole entry, looked up): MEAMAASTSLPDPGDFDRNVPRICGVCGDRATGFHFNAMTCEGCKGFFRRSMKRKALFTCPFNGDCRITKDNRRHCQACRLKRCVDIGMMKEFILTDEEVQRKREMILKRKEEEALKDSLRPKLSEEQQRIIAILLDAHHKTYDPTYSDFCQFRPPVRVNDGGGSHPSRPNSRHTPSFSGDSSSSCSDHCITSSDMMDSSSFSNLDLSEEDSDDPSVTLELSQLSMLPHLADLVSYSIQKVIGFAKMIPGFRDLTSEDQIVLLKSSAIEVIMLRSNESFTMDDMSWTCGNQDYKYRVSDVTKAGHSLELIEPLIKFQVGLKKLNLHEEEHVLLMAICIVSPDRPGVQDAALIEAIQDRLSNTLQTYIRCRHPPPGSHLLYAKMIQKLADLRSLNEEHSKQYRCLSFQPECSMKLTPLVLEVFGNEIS
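VDR–SRC2-3 interaction, FP format. Cmpds 23 nl via pintool, brief spin, 2 h ambient incubation.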
TrxR1 substrate = rat thioredoxin reductase 1 substrate activity; O89049; purified TrxR1 substrate turnover, NADPH consumption readout; AID 588456; Potency, µM (titrated, usually from 114 µM), for inactives: at the top dose activity change, negative = substrate turnover; 390,000 tested, 0.01% active; also: nearly all actives have a fitted effect of over 50% in size
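Rat TrxR1, dispensed at 90 nM, was prereduced with 400 uM NADPH (final) for 5 min at ~22 deg C, then incubated with compound 15 min before 400 uM selenite. A first-read NADPH fluorescence drop versus no-compound background flagged substrates.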
PLK1 PBD block = PLK1 (human) polo-box domain binding inhibition; P53350; Plk1 PBD binding of FITC phosphopeptide, fluorescence polarization; Potency, µM, for inactives: max response, negative = inhibition, actives largely listed as inhibitors; 360,000 tested, 2.8% active; AID 720504; also: series mostly up to about 57 µM; nearly all actives have a fitted effect of over 65% in size
Sfp inh = blocks B. subtilis Sfp PPTase activity. Q9F4F7. 310,000 tested, 3.5% active. Potency, µM, for inactives: largest response in the series, negative = inhibition, most hits filed as inhibitors. Biochemical Sfp PPTase activity, qHTS;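 also: the enzyme is Sfp with the accession as filed and its product quenches rhodamine fluorescence; 0% = enzyme reaction without inhibitor and -100% = no enzyme wells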
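Sfp 15 nM + cpd, 15 min RT; start w/ rhodamine-CoA 5 uM, BHQ-2-YbbR 12.5 uM (final); 50 mM Hepes pH 7.6, 10 mM MgCl2, 0.01% NP-40, 0.01% BSA; read 525/598 nm at 0 and 30 min.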
IDH1 R132H inh = blocks human mutant IDH1 R132H enzyme | AID 602179 | Potency, µM (series often up to 76.6 µM), for inactives: at the top dose activity change, negative = inhibition, usual class: inhibitors | 390,000 tested, 0.093% active | O75874 | IDH1-R132H enzyme, NADPH consumption, diaphorase/resazurin fluorescence; also: nearly all actives have a fitted effect of over 65% in size
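IDH1-R132H (0.5 ug/mL dispensed) in pH 7.5 Tris buffer was preincubated 30 min with compound, then given a substrate mix of 0.016 mM NADPH and 2 mM alpha-KG for 80 min at room temperature; remaining NADPH was read by diaphorase/resazurin fluorescence.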
Starred values were filed as active, the others as inactive; ! = a repeat was not active; [ ] = dose if it differs, or a comment. Calls follow the shape of the dose curve; as a rule, active = well fitted curve in the direction sought with a large enough effect; inconclusive = small, poorly fitted or top-dose-only effect, or another doubt; inactive = no such curve, though single readings can be large; an effect the other way counts as inactive or inconclusive. Unless noted, % is scaled to controls: 0 for no effect and ±100 for the full control effect; potency is read from the fitted curve at half-maximal effect.

Screening S=c1nc[nH]c2c1ncn2-c1ccc(Cl)cc1 returned TrxR1 inh -31%, VDR inh inconclusive, TrxR1 substrate -5%, PLK1 PBD block 6µM* and IDH1 R132H inh -1%.
CCOC1=NN(c2ncc(C(F)(F)F)cc2Cl)C(=O)C1 was read as TrxR1 inh 17%[57.1 µM], VDR inh -15%, TrxR1 substrate 10%[57.1 µM], PLK1 PBD block 24µM*, Sfp inh 17% and IDH1 R132H inh 1%.
`CC1(C)c2ssc(=S)c2-c2ccccc2N1C(=O)c1ccco1` gave TrxR1 inh inconclusive, VDR inh inconclusive, TrxR1 substrate -15%, PLK1 PBD block 15µM*, Sfp inh -11% and IDH1 R132H inh 0%.
`C=CCOC(=O)N[C@H](/C(C(=O)OC)=C(\C)NCc1ccccc1)c1cccc(C(F)(F)F)c1` gave VDR inh 2% and Sfp inh -14%.
For O=c1c(O)c(-c2ccc(O)c(O)c2)oc2c(OC[C@@H]3O[C@@H](O)[C@@H](O)[C@H](O)[C@H]3O)c(O)cc(O)c12 the results were Sfp inh 56µM*.
Screening CCOc1ccccc1OCc1nn2c(COc3ccccc3)nnc2s1 returned TrxR1 inh -6%[2.29 µM], VDR inh 32µM*, TrxR1 substrate 9%[2.29 µM], PLK1 PBD block 4.7µM*, Sfp inh 18µM* and IDH1 R132H inh -2%.
`CCOc1ccc(S(=O)(=O)NCCC(=O)N2CCN(c3ccc(OC)cc3)CC2)cc1` gave TrxR1 inh 28%[57.1 µM], VDR inh -6%, TrxR1 substrate 11%[57.1 µM], PLK1 PBD block 21µM*, Sfp inh 10% and IDH1 R132H inh 14%.
`CCCCc1nn2c(=O)cc(COC(=O)c3ccc(NC(=O)CCc4ccccc4)cc3)nc2s1` gave TrxR1 inh 10%[57.1 µM], VDR inh 5%, TrxR1 substrate -4%[57.1 µM] and IDH1 R132H inh 0%.
For COC(=O)c1ccc(N=Cc2c(C(F)(F)F)[nH][nH]c2=O)cc1 the results were TrxR1 inh 5%[57.1 µM], VDR inh -17%, TrxR1 substrate 1%[57.1 µM], PLK1 PBD block -3%, Sfp inh 9% and IDH1 R132H inh -6%.
For NC(=O)CSc1nnc(NC(=O)C2CC(=O)N(c3ccc(F)cc3)C2)s1 (stereo not drawn) the results were TrxR1 inh -18%, VDR inh -27%, TrxR1 substrate -5%, PLK1 PBD block inconclusive, Sfp inh inconclusive and IDH1 R132H inh 2%.
`O=C(Cn1ncc2c3ccccc3n(Cc3ccccc3F)c2c1=O)N1CCCCCC1` gave TrxR1 inh 7%, VDR inh 6%, TrxR1 substrate 4% and IDH1 R132H inh -7%.
CCOc1ccc(-c2cc(N)n(S(=O)(=O)c3ccc(OC)cc3)n2)cc1 was read as TrxR1 inh 10%, VDR inh 2%, TrxR1 substrate 1%, PLK1 PBD block 6%, Sfp inh 14% and IDH1 R132H inh 16%.
Screening Cc1ccc(NC(=O)c2cc(=O)n(Cc3ccccc3)c(=O)[nH]2)cc1C returned TrxR1 inh 20%[57.1 µM], VDR inh inconclusive, TrxR1 substrate 3%[57.1 µM], PLK1 PBD block 24µM*, Sfp inh -20% and IDH1 R132H inh -6%.
CN(C(=O)c1ccccc1Br)C1CCS(=O)(=O)C1 (stereo not drawn) was read as TrxR1 inh 1%[57.1 µM], VDR inh -4%, TrxR1 substrate 1%[57.1 µM], PLK1 PBD block 1% and IDH1 R132H inh 5%.
Screening N#CC1=C(SCc2ccccc2)NC(=O)CC1c1ccco1 (stereo not drawn) returned TrxR1 inh -26%, VDR inh -26%, TrxR1 substrate 0%, PLK1 PBD block -23%, Sfp inh 45µM* and IDH1 R132H inh 13%.
Screening CN1C/C(=C/c2ccccc2[N+](=O)[O-])C(=O)/C(=C\c2ccccc2[N+](=O)[O-])C1 returned TrxR1 inh -57%[57.1 µM], VDR inh 71µM*, TrxR1 substrate -2%[11.4 µM], PLK1 PBD block -18% and IDH1 R132H inh 13%.
COc1cccc(CN2CC(C(=O)NCCOc3cccnc3)CCC2=O)c1 (stereo not drawn) was read as TrxR1 inh 5%[57.1 µM], VDR inh -27%, TrxR1 substrate 5%[57.1 µM], PLK1 PBD block 17µM*, Sfp inh 6% and IDH1 R132H inh -2%.
For COc1ccc(NC(=O)C(=O)NCCCn2ccnc2)cc1 the results were TrxR1 inh 23%, VDR inh -5%, TrxR1 substrate 3%[57.1 µM], PLK1 PBD block -8%, Sfp inh 8% and IDH1 R132H inh 15%.
For COc1cc(CNC(C)c2ccccc2)cc(Br)c1OCc1ccccc1 (stereo not drawn) the results were TrxR1 inh 17%, VDR inh -20%, TrxR1 substrate -1%, PLK1 PBD block -6%, Sfp inh inconclusive and IDH1 R132H inh 5%.
`Cc1ccc(-n2nnnc2-c2ccccc2)cc1` gave TrxR1 inh 13%[57.1 µM], VDR inh -10%, TrxR1 substrate -9%, PLK1 PBD block -14%, Sfp inh -6% and IDH1 R132H inh 2%.
Screening CCNc1nc(NC(N)=S)nc(NC(C)(C)C)n1 returned TrxR1 inh 15%[57.1 µM], VDR inh 10%, TrxR1 substrate -3%[57.1 µM], PLK1 PBD block 27µM*, Sfp inh 32µM* and IDH1 R132H inh 1%.
COc1ccccc1NS(=O)(=O)c1cc(N)ccc1N1CCCCC1 was read as TrxR1 inh -3%, VDR inh -15%, TrxR1 substrate 1%, PLK1 PBD block 3µM*, Sfp inh 11µM* and IDH1 R132H inh 4%.
`CCN(CC)S(=O)(=O)c1nnc(NC(=O)c2ccc(C)cc2)s1` gave TrxR1 inh 8%, VDR inh 9%, TrxR1 substrate -3% and IDH1 R132H inh 39%.
Screening CCOC1=C2[C@@H](CN(S(=O)(=O)c3ccc(C)cc3)[C@H]2c2cccc3ccccc23)[C@H]2C(=O)NC(=O)[C@H]2C1 returned PLK1 PBD block -12%.
COc1cc(NC(=O)c2nn(C)c3c2COc2ccccc2-3)cc(OC)c1OC was read as TrxR1 inh -4%, VDR inh 15%, TrxR1 substrate 11% and IDH1 R132H inh -18%.
For CCOC(=O)c1ccccc1Nc1cn(C(C)=O)c2ccccc12 the results were TrxR1 inh inconclusive, VDR inh -15%, TrxR1 substrate 7%, PLK1 PBD block -5%, Sfp inh -13% and IDH1 R132H inh 5%.
For CCCCCC(=O)Nc1cccc(S(=O)(=O)NC2=NCCCCC2)c1 the results were TrxR1 inh 14%, VDR inh -20%, TrxR1 substrate -3%, PLK1 PBD block -16% and IDH1 R132H inh -11%.

Bioassay records deposited in PubChem BioAssay by National Center for Advancing Translational Sciences (NCATS).
